Six1-Eya2 blk – qHTS Assay for Inhibitors of the Six1/Eya2 Interaction | Homeobox protein SIX1 (Homo sapiens) + Protein phosphatase EYA2 (Homo sapiens), … | AlphaScreen GST-Six1/His-Eya2 binding, biochemical; active compounds read low | activity change, % (test concentration not listed) | 360,000 compounds, 0.56% hits | AID 651725, 2012; in the data active means activity change below about -65%; inconclusive means mostly about -30% to -63%
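GST-Six1 + His-Eya2 (5X stock: 250/500 nM); Tris pH 8.0, 300 mM NaCl, 0.05% BSA, 0.02% Tween 20; GSH donor/Ni acceptor beads; 1 h 37 °C dark; AlphaScreen readout.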
TDP1 block – qHTS Assay for Inhibitors of Tyrosyl-DNA Phosphodiesterase (TDP1); Potency, µM (top dose mostly 130 µM), without a hit: at the highest dose activity change, negative = inhibition, hits mostly inhibitors; Tyrosyl-DNA phosphodiesterase 1 (Homo sapiens), Q9NUW8; AID 485290, 2010; 350,000 compounds, 0.28% hits; recombinant TDP1, AlphaScreen DNA substrate cleavage; further: potency means the concentration at half of the fitted maximal effect; nearly all actives have a fitted effect of over 40% in size
Target sequence (Q9NUW8 whole entry, looked up): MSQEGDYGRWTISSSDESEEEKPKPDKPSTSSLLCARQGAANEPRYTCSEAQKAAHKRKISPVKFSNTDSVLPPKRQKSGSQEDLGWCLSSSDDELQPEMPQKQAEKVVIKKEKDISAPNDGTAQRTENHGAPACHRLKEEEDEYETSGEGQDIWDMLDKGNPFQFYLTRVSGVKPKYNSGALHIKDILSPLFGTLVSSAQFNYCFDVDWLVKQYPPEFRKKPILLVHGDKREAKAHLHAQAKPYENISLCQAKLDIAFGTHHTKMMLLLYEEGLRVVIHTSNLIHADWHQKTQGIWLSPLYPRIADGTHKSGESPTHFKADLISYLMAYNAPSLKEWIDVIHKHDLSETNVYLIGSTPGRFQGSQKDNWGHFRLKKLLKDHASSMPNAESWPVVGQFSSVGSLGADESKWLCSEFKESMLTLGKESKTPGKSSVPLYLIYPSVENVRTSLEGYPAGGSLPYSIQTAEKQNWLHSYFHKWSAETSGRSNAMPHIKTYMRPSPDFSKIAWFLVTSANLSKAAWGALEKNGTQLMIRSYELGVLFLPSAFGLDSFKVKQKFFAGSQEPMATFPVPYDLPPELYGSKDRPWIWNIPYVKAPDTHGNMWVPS
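Steps: enzyme plus compound, 15 min RT; add biotin/phosphotyrosine-FITC oligonucleotide (15 nM final), react 5 min; add donor/acceptor beads (10 ug/ml final), 10 min; read AlphaScreen. Tdp1 at 1 nM final.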
IL-1B inflam inh – qHTS for Inhibitors of Inflammasome Signaling: IL-1-beta AlphaLISA Primary Screen | AID 743279, 2014 | THP-1 LPS/ATP IL-1B secretion, AlphaLISA, 16 h; active compounds read low | 360,000 compounds, 4.7% hits | activity change, % at 57.5 µM; in the data active means activity change below about -50%; inconclusive means mostly about -30% to -49%
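Secreted IL-1B measured by AlphaLISA bead assay after 16 h compound exposure of THP-1 cells; compounds (final up to 57.5 uM) added 1 h before LPS (250 ng/mL) and ATP (1.25 mM) stimulation; lower signal means less secretion.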
DT40 TDP1 no CPT – qHTS for Inhibitors of human tyrosyl-DNA phosphodiesterase 1 (TDP1): qHTS in cells in absence of CPT; DT40 Tdp1-/- hTDP1 cells, no CPT, ATP luminescence, 48 h; Potency, µM (doses to about 46.2 µM), without a hit: at the top dose activity change, negative = growth inhibition, most hits filed as inhibitors; 420,000 compounds, 15% hits; AID 686978, 2013; further: potency means the concentration at half of the fitted maximal effect; nearly all actives have a fitted effect of over 55% in size
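No-CPT arm: Tdp1-/-;hTDP1 DT40 cells (400/well) plus compounds, incubated ≥48 hr at 37 °C. Readout CellTiter-Glo luminescence.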
CtBP-E1A inh – qHTS Assay for Inhibitors of the CtBP/E1A Interaction | CtBP / adenovirus E1A interaction (AlphaScreen) | AlphaScreen GST-E1A/His-CtBP binding, 1536-well; active compounds read low | activity change, % (test concentration not listed) | 340,000 compounds, 0.49% hits; in the data active means activity change below about -65%; inconclusive means mostly about -30% to -63%
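AlphaScreen with 125 nM GST-E1A and 125 nM His-CtBP (5X stocks) in Tris pH 8.0, 300 mM NaCl, BSA, Tween 20, TCEP. Compounds preincubated 2 h at 37 deg C, then glutathione donor/nickel acceptor beads added for 1 h at 37 deg C in dark.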
DT40 TDP1 CPT – qHTS for Inhibitors of human tyrosyl-DNA phosphodiesterase 1 (TDP1): qHTS in cells in presence of CPT; 420,000 compounds, 12% hits; Potency, µM (series often up to 46.2 µM), for inactives: top-dose activity change, negative = growth inhibition, actives largely listed as inhibitors; chicken DT40 Tdp1-/-;hTDP1 cells + 20 nM CPT, ATP luminescence, 48 h; further: potency means the concentration at half of the fitted maximal effect; nearly all actives have a fitted effect of over 55% in size
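Chicken DT40 Tdp1-/- cells stably complemented with human TDP1 were seeded at 400 cells/well in medium containing 20 nM camptothecin, exposed to pin-transferred compounds, and grown at 37 °C for at least 48 hr. Viability was read as ATP luminescence.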
* hit, by the source's call; ? = inconclusive; / = not tested or not shown; [ ] = dose if it differs, or a comment. Compounds with a hit are over-represented: about 18% of the library has one in this group of screens. Unless noted, the call rests on the fitted dose curve; in most records, active means well fitted curve in the direction sought with a large enough effect; inconclusive means small, poorly fitted or top-dose-only effect, or another doubt; inactive means no such curve, though single readings can be large; an effect the other way counts as inactive or inconclusive. On the % scale 0 is the no-effect control and ±100 the full control effect.

SMILES	Six1-Eya2 blk	TDP1 block	IL-1B inflam inh	DT40 TDP1 no CPT	CtBP-E1A inh	DT40 TDP1 CPT
Cc1ccc(C(=O)NCC(=O)OCC(=O)Nc2cc(S(=O)(=O)N3CCOCC3)ccc2C)cc1	3.0	-3.1%	5.7	-11.0%	4.1	-18.0%
Fc1cccc(NC(=S)NNc2ccccc2)c1	0.9	/	0.0	2.59µM*	-8.3	3.26µM*
CCOc1ccccc1C(=O)OCC(=O)Nc1cccc(S(=O)(=O)N2CCCC2)c1	-3.0	0.0%	26.2	20.6µM*	-3.2	20.6µM*
COCCCN1C(=O)C(=O)/C(=C(/O)c2ccccc2)C1c1ccc(N(C)C)cc1 (stereo not given)	1.0	3.1%	-9.4	4.3%	6.5	1.2%
NC(=S)NN=C1CCCCCCCC1	0.5	/	-3.8	?	23.4	2.31µM*
CN(C)CCOc1ccc(C(C)(C)c2ccccc2)cc1	4.7	/	4.4	?	?	?
COc1ccccc1NC(=O)c1ccc(C(=O)Nc2ccccc2OC)nc1	-1.7	/	23.5	?	6.7	4.61µM*
CC(=O)Nc1ccc(S(=O)(=O)NCCC(=O)OCc2csc(CC(=O)Nc3ccccc3C)n2)cc1	5.5	0.3%	37.2	?	-2.3	-4.2%
COc1ccc(N(C(=O)c2snc(C(N)=O)c2N)C(C(=O)NCc2ccccc2)c2ccc(O)cc2)cc1 (stereo not given)	-0.8	11.1%	-20.9	23.1µM*	3.6	?
CCCCNC(=O)CNC(=S)N(Cc1ccccc1)Cc1cccnc1	8.6	4.7%	7.1	?	3.8	3.8%
CC(C)(C)c1ccc(-c2nc(C#N)c(NCc3cccnc3)o2)cc1	-7.9	9.8%	-20.7	?	-2.1	-26.8%
COc1ccc(CCNC(=O)Cn2c(=O)c3sccc3n(CC(=O)Nc3cccc(C(F)(F)F)c3)c2=O)cc1OC	/	3.6%	/	-7.3%	/	-11.6%
COc1ccc(C(NC(=O)CN2C(=O)NC3(CCc4ccccc43)C2=O)c2ccc(OC)cc2)cc1 (stereo not given)	-1.5	0.0%	-63.9*	?	-1.0	?
COC(=O)c1cccc(NC(=S)NCc2ccco2)c1	-7.3	9.6%	-1.4	14.6µM*	-2.6	16.4µM*
CC(=O)c1cccc(S(=O)(=O)N2CCN(c3nc4cc(C)cc(C)c4cc3C#N)CC2)c1	4.1	3.9%	-24.5	?	9.0	14.6µM*
COc1ccc2nc(C)cc(NCCN3CCOCC3)c2c1	-0.9	5.1%[0.0935 µM]	?	-20.4%	-10.0	-3.2%
O=C(Nc1ccccc1)c1cc(C2CCCN(C(=O)CCc3ccccc3)C2)on1 (stereo not given)	-9.2	/	6.6	?	1.0	25.9µM*
CCOc1ccccc1NC(=O)C1CCCN(S(=O)(=O)c2cccs2)C1 (stereo not given)	/	0.9%	/	23.1µM*	/	23.1µM*
CC(Sc1nnc2c(n1)[nH]c1ccccc12)C(=O)N(C)C1CCCCC1 (stereo not given)	?	10.3%	-55.9*	20.6µM*	?	25.9µM*
Cc1cccc(C(=O)O)c1O	/	9.0%	/	-5.2%	/	10.9%
COC(=O)Cc1ccc(OC(=O)CCS(=O)(=O)c2ccc(Cl)cc2)cc1	-6.1	/	13.9	17.2%	-3.5	-7.0%
CCOc1cc(-c2ccc3c(c2)OCO3)cc(=O)c2c(C)oc(C)c12	/	-2.4%	/	/	/	/
CCCNC(=O)c1cc(SC)ccc1Cl	0.0	7.6%	-20.6	0.0%	4.0	-28.8%

From PubChem BioAssay
